# PubChem BioAssay (Tox21)
# Values joined by “and” are separate entries in the source; they are usually repeats but may differ in a detail not shown here. Equal entries are not always repeated. Where a structure was tested more than once in an assay, its records may differ in their call. Active and inactive are the calls of the source. Where a call stands in place of a potency, no number is given. Unless noted, calls come from the whole dose curve; as a rule, active = well fitted curve in the direction sought with a large enough effect in the repeat runs; inconclusive = weak or mixed curves; inactive = no such curve, though single readings can be large; an effect the other way counts as inactive or inconclusive.
# What was measured:
# [1] = qHTS assay to identify small molecule antagonists of the glucocorticoid receptor (GR) signaling pathway - cell viability counter screen (AID 720693); note: nearly all actives have a fitted effect of over 55% in size; note: potency is the fitted concentration of half-maximal effect
# [2] = qHTS assay for identifying genotoxic compounds that show differential cytotoxicity against isogenic chicken DT40 cell lines with known DNA damage response pathways - wild type cell line (AID 743012); note: nearly all actives have a fitted effect of over 60% in size; note: potency is the fitted concentration of half-maximal effect
# Outline: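 CellTiter-Glo luminescence readout of viability in wild type DT40 cells after 40 h compound exposure at 37 C/5% CO2; 300 cells/well; reagent incubated 30 min at room temperature before reading.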
# [3] = qHTS assay for identifying genotoxic compounds that show differential cytotoxicity against isogenic chicken DT40 cell lines with known DNA damage response pathways - Rev3 mutant cell line (AID 743014); note: nearly all actives have a fitted effect of over 55% in size; note: potency is the fitted concentration of half-maximal effect
# [4] = qHTS assay for identifying genotoxic compounds that show differential cytotoxicity against isogenic chicken DT40 cell lines with known DNA damage response pathways - Rad54/Ku70 mutant cell line (AID 743015); note: nearly all actives have a fitted effect of over 60% in size; note: potency is the fitted concentration of half-maximal effect
# [5] = qHTS assay to identify small molecule antagonists of the androgen receptor (AR) signaling pathway - cell viability counter screen (AID 743033; note: nearly all actives have a fitted effect of over 45% in size; note: potency is the fitted concentration of half-maximal effect)
# [6] = qHTS assay to identify small molecule antagonists of the androgen receptor (AR) signaling pathway using the MDA cell line - cell viability counter screen (AID 743041; note: nearly all actives have a fitted effect of over 45% in size)
# Outline: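 Using the breast carcinoma line MDA-kb2 AR-luc, test chemicals were co-incubated with R1881 for 16 h; CellTiter-Fluor reagent, added at 15.5 h, provided a fluorescence measure of live cells.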
# [7] = qHTS assay to identify small molecule antagonists of the thyroid receptor (TR) signaling pathway - cell viability counter screen (AID 743064); note: nearly all actives have a fitted effect of over 50% in size; note: potency is the fitted concentration of half-maximal effect
# Outline: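 In-well cytotoxicity read by CellTiter-Fluor (30 min, 37 C) following 23.5 h exposure of GH3 cells bearing a TRE-luciferase sensor. Compounds were added alongside 1 nM (final) T3 to drive TR transactivation.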
# [8] = qHTS assay to identify small molecule antagonists of the thyroid receptor (TR) signaling pathway (AID 743065); note: nearly all actives have a fitted effect of over 55% in size; note: potency is the fitted concentration of half-maximal effect
# Outline: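 Antagonism measured as loss of luciferase signal in GH3 cells stably carrying a TRE-luciferase reporter, co-treated with compound and T3 (1 nM final) for 23.5 h at 37 C. Viability was read in the same well by CellTiter-Fluor.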
# [9] = test system: thyroid hormone receptor (rat, GH3 cells); assay: qHTS assay to identify small molecule agonists of the thyroid receptor (TR) signaling pathway (AID 743066; calls by dose curve; note: potency is the fitted concentration of half-maximal effect)
# [10] = qHTS assay to identify small molecule antagonists of the estrogen receptor alpha (ER-alpha) signaling pathway - cell viability counter screen (AID 743074; calls by dose curve; note: nearly all actives have a fitted effect of over 45% in size; note: potency is the fitted concentration of half-maximal effect)
# [11] = qHTS assay to identify small molecule antagonists of the estrogen receptor alpha (ER-alpha) signaling pathway using the BG1 cell line - cell viability counter screen (AID 743081);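 note: compound given together with 17beta-estradiol as the ER stimulus; nearly all actives have a fitted effect of over 45% in size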; note: potency is the fitted concentration of half-maximal effect
# Aromatase (Homo sapiens) = Aromatase (Homo sapiens) (UniProt P11511); assay: qHTS assay to identify aromatase inhibitors (AID 743083); note: nearly all actives have a fitted effect of over 55% in size; note: potency is the fitted concentration of half-maximal effect
# Sequence of Aromatase (Homo sapiens) (P11511 whole entry, looked up): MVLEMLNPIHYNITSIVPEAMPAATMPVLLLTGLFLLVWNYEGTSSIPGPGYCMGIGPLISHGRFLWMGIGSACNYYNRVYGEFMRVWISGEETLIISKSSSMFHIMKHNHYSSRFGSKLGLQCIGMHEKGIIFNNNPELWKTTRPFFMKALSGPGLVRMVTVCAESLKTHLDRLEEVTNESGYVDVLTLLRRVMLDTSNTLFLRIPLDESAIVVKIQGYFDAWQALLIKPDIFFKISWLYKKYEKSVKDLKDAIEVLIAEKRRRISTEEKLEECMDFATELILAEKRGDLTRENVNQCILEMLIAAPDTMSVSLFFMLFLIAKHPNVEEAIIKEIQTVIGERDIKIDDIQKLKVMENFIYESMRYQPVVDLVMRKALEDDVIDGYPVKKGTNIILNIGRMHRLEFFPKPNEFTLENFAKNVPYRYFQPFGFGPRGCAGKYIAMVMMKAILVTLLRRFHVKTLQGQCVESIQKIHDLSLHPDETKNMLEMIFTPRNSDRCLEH
# [12] = molecular target: Estrogen receptor (Homo sapiens) (UniProt P03372); assay: qHTS assay to identify small molecule antagonists of the estrogen receptor alpha (ER-alpha) signaling pathway (AID 743069; active = well fitted curve in the direction sought with a large enough effect in the signal ratio in the repeat runs, not every such curve was filed as active; inconclusive = weak or mixed curves, or effect the other way; inactive = no such curve, though single readings can be large or run the other way; the % refers to the signal ratio; note: potency is the fitted concentration of half-maximal effect)
# Sequence of Estrogen receptor (Homo sapiens) (P03372 whole entry, looked up): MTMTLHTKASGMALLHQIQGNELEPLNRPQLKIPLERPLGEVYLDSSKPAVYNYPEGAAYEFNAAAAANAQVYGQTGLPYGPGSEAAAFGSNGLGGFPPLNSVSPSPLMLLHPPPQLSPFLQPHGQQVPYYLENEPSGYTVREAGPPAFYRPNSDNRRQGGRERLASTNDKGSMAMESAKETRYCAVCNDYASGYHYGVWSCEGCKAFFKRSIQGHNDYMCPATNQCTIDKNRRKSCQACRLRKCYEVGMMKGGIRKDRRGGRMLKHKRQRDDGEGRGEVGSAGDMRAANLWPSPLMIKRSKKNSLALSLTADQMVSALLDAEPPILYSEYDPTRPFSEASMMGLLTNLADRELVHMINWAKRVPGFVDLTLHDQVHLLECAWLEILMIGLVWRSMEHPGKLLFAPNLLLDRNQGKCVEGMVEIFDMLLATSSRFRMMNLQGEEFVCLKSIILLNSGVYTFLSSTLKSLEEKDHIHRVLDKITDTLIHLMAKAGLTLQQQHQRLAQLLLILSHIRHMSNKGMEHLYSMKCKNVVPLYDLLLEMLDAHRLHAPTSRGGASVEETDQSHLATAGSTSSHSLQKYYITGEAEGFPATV
# Outline: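 Fluorescence intensity from a beta-lactamase FRET substrate served as the read-out. Cells: HEK293 with stably integrated ER-alpha-UAS-bla reporter. Agonist 17beta-estradiol was co-added with compounds; incubation 18 hr at 37C, substrate 2 hr at room temperature.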
# [13] = molecular target: Estrogen receptor (Homo sapiens) (UniProt P03372); assay: qHTS assay to identify small molecule agonists of the estrogen receptor alpha (ER-alpha) signaling pathway (AID 743075; calls by dose curve; note: potency is the fitted concentration of half-maximal effect)
# [14] = molecular target: Estrogen receptor (Homo sapiens) (UniProt P03372); assay: qHTS assay to identify small molecule agonists of the estrogen receptor alpha (ER-alpha) signaling pathway using the BG1 cell line (AID 743079); note: nearly all actives have a fitted effect of over 20% in size; note: potency is the fitted concentration of half-maximal effect
# [15] = qHTS assay to identify small molecule antagonists of the estrogen receptor alpha (ER-alpha) signaling pathway using the BG1 cell line (AID 743080; calls by dose curve;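 note: BG1 cells stimulated with 17beta-estradiol alongside compound; nearly all actives have a fitted effect of over 25% in size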; note: potency is the fitted concentration of half-maximal effect)
# Outline: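 Endogenous full-length ER-alpha in BG1-Luc-4E2 cells drives a stably integrated 4×ERE luciferase gene; compounds were tested against 17beta-estradiol over 21.5 h, with luminescence and multiplexed viability fluorescence recorded.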
# [16] = molecular target: Androgen receptor (Homo sapiens) (UniProt P10275); assay: qHTS assay to identify small molecule antagonists of the androgen receptor (AR) signaling pathway (AID 743035; active = well fitted inhibition curve with a large enough effect in the signal ratio in the repeat runs, not every such curve was filed as active; inconclusive = weak or mixed curves, or effect the other way; inactive = no such curve, though single readings can be large or run the other way; the % refers to the signal ratio)
# Sequence of Androgen receptor (Homo sapiens) (P10275 whole entry, looked up): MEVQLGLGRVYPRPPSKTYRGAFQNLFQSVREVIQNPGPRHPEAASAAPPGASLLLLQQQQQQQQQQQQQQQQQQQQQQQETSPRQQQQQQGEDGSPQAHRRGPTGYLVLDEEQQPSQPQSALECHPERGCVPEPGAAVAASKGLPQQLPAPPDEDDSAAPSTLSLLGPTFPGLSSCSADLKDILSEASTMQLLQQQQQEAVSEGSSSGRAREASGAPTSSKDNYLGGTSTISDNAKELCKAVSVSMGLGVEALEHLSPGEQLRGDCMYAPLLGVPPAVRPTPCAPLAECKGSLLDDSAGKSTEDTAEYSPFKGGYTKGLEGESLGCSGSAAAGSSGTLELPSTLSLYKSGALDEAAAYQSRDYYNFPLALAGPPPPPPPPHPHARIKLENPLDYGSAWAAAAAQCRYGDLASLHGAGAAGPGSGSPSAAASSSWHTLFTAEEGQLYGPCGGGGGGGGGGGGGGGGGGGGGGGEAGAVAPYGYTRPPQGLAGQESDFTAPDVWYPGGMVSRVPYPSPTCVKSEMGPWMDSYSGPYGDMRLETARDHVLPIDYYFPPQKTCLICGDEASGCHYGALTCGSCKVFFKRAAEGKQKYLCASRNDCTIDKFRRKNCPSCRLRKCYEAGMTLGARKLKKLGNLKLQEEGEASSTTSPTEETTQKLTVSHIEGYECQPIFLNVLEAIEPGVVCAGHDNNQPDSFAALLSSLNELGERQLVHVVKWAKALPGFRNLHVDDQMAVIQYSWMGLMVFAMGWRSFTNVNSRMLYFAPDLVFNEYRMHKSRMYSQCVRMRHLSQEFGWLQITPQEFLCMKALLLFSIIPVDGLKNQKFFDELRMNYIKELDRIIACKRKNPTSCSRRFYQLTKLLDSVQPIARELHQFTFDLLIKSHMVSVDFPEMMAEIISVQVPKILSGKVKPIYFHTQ
# Outline: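 AR-bla HEK293 reporter cells; 4 h settle at 37C/5% CO2; compound + R1881 agonist, 16 h at 37C; LiveBLAzer B/G FRET substrate 2 h RT; fluorescence intensity read. qHTS format.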
# [17] = molecular target: Androgen receptor (Homo sapiens) (UniProt P10275); assay: qHTS assay to identify small molecule agonists of the androgen receptor (AR) signaling pathway (AID 743036; active = well fitted activation curve with a large enough effect in the signal ratio in the repeat runs, with a control signal flat, not every such curve was filed as active; inconclusive = weak or mixed curves, or effect the other way; inactive = no such curve, though single readings can be large or run the other way; the % refers to the signal ratio; note: potency is the fitted concentration of half-maximal effect)
# Outline: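 Activation was read as beta-lactamase FRET signal from LiveBLAzer B/G substrate, added for 2 h at room temperature. Before that, GeneBLAzer AR-UAS-bla GripTite (HEK293) cells had 16 h compound exposure at 37C.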
# [18] = molecular target: Androgen receptor (Homo sapiens) (UniProt P10275); assay: qHTS assay to identify small molecule agonists of the androgen receptor (AR) signaling pathway using the MDA cell line (AID 743040; note: nearly all actives have a fitted effect of over 20% in size; note: potency is the fitted concentration of half-maximal effect); conditions: MDA-kb2 AR-luc cells, MMTV luciferase, 16 h; activity change: at 70.3 µM (top of the series), stronger effect = higher value
# Outline: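 Stable MMTV-luciferase reporter in MDA-kb2 cells; note the promoter carries GR as well as AR response elements. 16 h compound treatment, 37C, 0% CO2; ONE-Glo luminescence endpoint.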
# [19] = molecular target: Androgen receptor (Homo sapiens) (UniProt P10275); assay: qHTS assay to identify small molecule antagonists of the androgen receptor (AR) signaling pathway using the MDA cell line (AID 743042; note: nearly all actives have a fitted effect of over 55% in size)
# Outline: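 Antagonist mode: compounds plus R1881 agonist added to MDA-kb2 AR-luc cells, incubated 16 h at 37C. Luciferase reporter luminescence quantified, with multiplexed CellTiter-Fluor readout for cell viability.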
SMILES,Potency [1],Potency [2],Potency [3],Potency [4],Potency [5],Potency [6],Potency [7],Potency [8],Potency [9],Potency [10],Potency [11],Potency (Aromatase (Homo sapiens)),Potency [12],Potency [13],Potency [14],Potency [15],Potency [16],Potency [17],Potency [18],Potency [19]
O=C1C=CC(=O)C=C1,inactive,inactive and 9.69 µM (active),inactive and 9.69 µM (active),inactive and 10.9 µM (active),inactive,inactive,inactive,inactive,inactive,inactive,inactive,inactive,–,–,–,–,–,–,–,–
O=P(Oc1ccccc1)(Oc1ccccc1)Oc1ccccc1,inactive,54.2 µM (active) and 48.6 µM (active),60.8 µM (active) and 48.6 µM (active),38.4 µM (active) and 27.3 µM (active),inactive,inactive,–,inactive,inactive,inactive,inactive,inactive,inactive,inactive,6.08 µM (active),inactive,–,–,–,–
CCCCCCCCC(=O)NCc1ccc(O)c(OC)c1,inactive,inactive,inactive and 68.6 µM (active),inactive,inactive,inactive,inactive,54.5 µM (active),inactive,inactive,inactive,inactive,inactive,inactive,inactive,inactive,–,–,–,–
CCCCC(CC)COC(=O)Cl (stereo not drawn),inactive,inactive,inactive,inactive,inactive,inactive,inactive,inactive,inactive,inactive,inactive,inactive,inactive,inactive,inactive,inactive,–,–,–,–
O=Cc1ccco1,inactive,inactive,inactive,inactive,inactive,inactive,–,inactive,inactive,inactive,inactive,inactive,–,–,–,–,–,–,–,–
Cc1cccc(N)c1N,inactive,inactive and 19.3 µM (active),19.3 µM (active),21.7 µM (active),inactive,inactive,–,inactive,inactive,inactive,inactive,inactive,–,–,–,–,–,–,–,–
COP(=O)(OC)OC,inactive,inactive,inactive,inactive,inactive,inactive,–,inactive,inactive,–,inactive,inactive,inactive,inactive,inactive,inactive,inactive,inactive,inactive,inactive
NNC(=S)NN,inactive,61.1 µM (active),54.5 µM (active),43.3 µM (active),inactive,inactive,inactive,inactive,inactive and 61.1 µM (active),inactive,inactive,inactive,inactive,inactive,inactive,inactive,–,–,–,–
CCCCN(CCCC)N=O,inactive,inactive,inactive,inactive,inactive,inactive,inactive,inactive,inactive,inactive,inactive,inactive,inactive,inactive,inactive,inactive,–,–,–,–
COC(=O)c1sccc1S(=O)(=O)NC(=O)Nc1nc(C)nc(OC)n1,inactive,inactive,inactive,inactive,inactive,inactive,inactive,inactive,inactive,inactive,inactive,inactive,inactive,inactive,inactive,inactive,–,–,–,–
Oc1cc(Cl)ccc1Cl,inactive,inactive,inactive,inactive,inactive,inactive,–,inactive,inactive,–,inactive,inactive,–,–,–,–,–,–,–,–
COP(=S)(OC)Oc1cc(Cl)c(Cl)cc1Cl,inactive,inactive,inactive,inactive,inactive,inactive,inactive,inactive,inactive,inactive,inactive,inactive,–,inactive,inactive,inactive,inactive,–,inactive,inactive
CC(O)CCO (stereo not drawn),inactive,inactive,inactive and 68.6 µM (active),inactive,inactive,inactive,–,inactive,inactive,inactive,inactive,inactive,–,–,–,–,–,–,–,–
CCOc1cc(C=O)ccc1O,inactive,inactive,inactive,inactive,inactive,inactive,inactive,inactive,inactive,inactive,inactive,–,–,–,–,–,–,–,–,–
S=C1NCCN1,inactive,inactive,inactive,inactive,inactive,inactive,–,inactive,inactive,inactive,inactive,inactive,–,–,–,–,–,–,–,–
O=C(Nc1ccc(Br)cc1)c1cc(Br)cc(Br)c1O,3.45 µM (active) and 2.19 µM (active),21.7 µM (active),inactive and 19.3 µM (active),inactive and 19.3 µM (active),inactive and 24.5 µM (active) and 9.77 µM (active),inactive,16.8 µM (active) and 5.43 µM (active) and 4.33 µM (active),8.41 µM (active) and 2.16 µM (active) and 1.93 µM (active),inactive,6.01 µM (active) and 4.35 µM (active) and 2.19 µM (active),inactive,inactive and 13.7 µM (active),–,inactive,–,15.4 µM (active),–,–,–,–
CCC(=O)O[C@H]1CC[C@H]2[C@@H]3CCC4=CC(=O)CC[C@]4(C)[C@H]3CC[C@]12C,inactive,10.1 µM (active) and 19.3 µM (active),11.4 µM (active) and 17.2 µM (active),12.7 µM (active) and 21.7 µM (active),inactive and 49 µM (active),inactive,inactive and 43.3 µM (active),–,inactive,inactive,inactive,inactive,–,3.23 µM [inconclusive] (active) and 3.47 µM [inconclusive] (active),22.7 nM (active) and 34.4 nM (active),inactive,–,0.0039 µM (active),1.3 nM (active) and 1.7 nM (active),inactive
C=CCN(CC=C)C(=O)C(Cl)Cl,inactive,inactive,inactive,inactive,inactive,inactive,–,inactive,inactive,inactive,inactive,inactive,–,–,–,–,–,–,–,–
C=CCc1ccc(OC)cc1,inactive,inactive,26.5 µM (active),inactive,inactive,inactive,inactive,inactive,inactive,inactive,inactive,inactive,–,–,–,–,–,–,–,–
Nc1ccc(Cl)c(Cl)c1,inactive,inactive,inactive,inactive,inactive,inactive,–,inactive,inactive,inactive,inactive,inactive,–,–,–,–,–,–,–,–
Clc1nc(Cl)nc(Cl)n1,inactive,15.4 µM (active),inactive and 15.4 µM (active),inactive and 13.7 µM (active),inactive,inactive,–,inactive,inactive,inactive,inactive,inactive,inactive,inactive,–,inactive,–,–,–,–
ClC1C(Cl)C(Cl)C(Cl)C(Cl)C1Cl (stereo not drawn),inactive,inactive and 54.5 µM (active),inactive and 48.6 µM (active) and 24.3 µM (active),inactive and 48.6 µM (active) and 17.2 µM (active),inactive,inactive,inactive,–,inactive,inactive,inactive,inactive and 54.5 µM (active),–,–,–,–,–,–,–,–
CCC(C)c1cc([N+](=O)[O-])cc([N+](=O)[O-])c1O (stereo not drawn),inactive,inactive and 27.3 µM (active),inactive and 30.6 µM (active),inactive and 27.3 µM (active),inactive and 19.5 µM (active),–,27.3 µM (active),–,inactive,inactive,inactive and 4.86 µM (active),inactive and 30.6 µM (active),inactive and 6.92 µM [inhibitor] (active),inactive,inactive,inactive,–,–,–,–
CCN(N=O)C(N)=O,inactive,inactive,inactive,inactive,inactive,inactive,inactive,inactive,inactive,inactive,inactive,inactive,inactive,inactive,inactive,inactive,–,–,–,–
Cc1c(COC(=O)[C@@H]2[C@H](/C=C(\Cl)C(F)(F)F)C2(C)C)cccc1-c1ccccc1,inactive,inactive,inactive,inactive,inactive,inactive,–,15 µM (active) and 15.3 µM (active),inactive,26.9 µM (active),inactive,inactive,inactive,inactive,inactive,–,–,–,–,–
O=C(CCl)c1ccccc1,inactive,inactive and 68.6 µM (active),54.5 µM (active),61.1 µM (active),inactive,inactive,inactive and 68.6 µM (active),–,inactive,inactive,inactive,inactive,–,–,–,–,–,–,–,–
O=C(O)C(F)(F)C(F)(F)C(F)(F)C(F)(F)C(F)(F)C(F)(F)C(F)(F)F,inactive,inactive,inactive,inactive,inactive,inactive,inactive,inactive,inactive,inactive,inactive,inactive,–,–,–,–,–,–,–,–
NC(=S)Nc1ccccc1,inactive,inactive,inactive,inactive,inactive,inactive,inactive,inactive,inactive,inactive,inactive,inactive,inactive,inactive,inactive,inactive,–,–,–,–
CCOP(=S)(OCC)O/N=C(\C#N)c1ccccc1,inactive,inactive,inactive,inactive,inactive,inactive,–,inactive,inactive,inactive,inactive,inactive,–,–,–,–,–,–,–,–
CCOC(=S)S,inactive,24.3 µM (active) and 16.3 µM (active),21.7 µM (active) and 16.3 µM (active),24.3 µM (active) and 16.3 µM (active),13.8 µM (active) and 8.26 µM (active),–,inactive,51.7 µM (active),inactive,inactive,inactive,68.6 µM (active) and 58 µM (active),–,–,–,–,–,–,–,–
